PubChem BioAssay AID1159580 (chemical genetic matrix, 2015)
Screen size: about 5,500 compounds; about 2,000 (36%) were called active. About 18% were inconclusive and are not listed. Some of the results follow. Unmarked numbers belong to inactive results. No stated cut-off is given here; in the data, active means normalized growth mostly below about 0.91 (no sharp cut-off); inconclusive means no clear call, values can overlap the other calls; inactive means mostly above about 0.92.

Assay: chemical genetic growth profiling, strain panel (AID 1159580);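 further: tested at 20 µM; growth read once vehicle control cultures reached saturation at 30 °C; 1 = growth at the plate median or of vehicle wells; lower values mean less growth of the strain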
Details: S. cerevisiae deletion strains, growth OD

C=CCCCCCCCCCCCC(O)CC(O)CO (centres undefined) (tested in a mixture with another compound)
normalized growth (locus YBR021W, strain FUR4, hits give low values): 0.426 (active)
normalized growth (locus YBR229C, strain ROT2, hits give low values): 0.531 (active)
normalized growth (locus YCL029C, strain bik1, hits give low values): 0.253 (active)
normalized growth (locus YDL035C, strain GPR1, hits give low values): 0.359 (active)
normalized growth (locus YDL074C, strain BRE1, hits give low values): 0.208 (active)
normalized growth (locus YDL101C, strain DUN1, hits give low values): 0.242 (active)
normalized growth (locus YDL185W, strain tfp1, hits give low values): 0.611 (active)
normalized growth (locus YDL192W, strain arf1, hits give low values): 0.231 (active)
normalized growth (locus YDR101C, strain arx1, hits give low values): 0.471 (active)
normalized growth (locus YDR150W, strain NUM1, hits give low values): 0.637 (active)
normalized growth (locus YDR162C, strain NBP2, hits give low values): 0.281 (active)
normalized growth (locus YDR318W, strain mcm21, hits give low values): 0.224 (active)
normalized growth (locus YDR388W, hits give low values): 0.496 (active)
normalized growth (locus YDR502C, strain sam2, hits give low values): 0.347 (active)
normalized growth (locus YEL061C, strain CIN8, hits give low values): 0.177 (active)
normalized growth (locus YER110C, hits give low values): 0.27 (active)
normalized growth (locus YER155C, strain BEM2, hits give low values): 0.0936 (active)
normalized growth (locus YER167W, strain BCK2, hits give low values): 0.276 (active)
normalized growth (locus YGL078C, strain dbp3, hits give low values): 0.465 (active)
normalized growth (locus YGL086W, strain mad1, hits give low values): 0.145 (active)
normalized growth (locus YGL248W, strain PDE1, hits give low values): 0.165 (active)
normalized growth (locus YGR135W, strain pre9, hits give low values): 0.335 (active)
normalized growth (locus YGR252W, strain gcn5, hits give low values): 0.407 (active)
normalized growth (locus YHR030C, strain SLT2, hits give low values): 0.21 (active)
normalized growth (locus YHR079C, strain IRE1 (second series), hits give low values): 0.253 (active)
normalized growth (locus YHR094C, strain hxt1, hits give low values): 0.198 (active)
normalized growth (locus YHR129C, strain ARP1, hits give low values): 0.248 (active)
normalized growth (locus YHR200W, strain rpn10, hits give low values): 0.328 (active)
normalized growth (locus YIL066C, strain RNR3, hits give low values): 0.217 (active)
normalized growth (locus YIL073C, strain SPO22, hits give low values): 0.544 (active)
normalized growth (locus YIL125W, strain kgd1, hits give low values): 0.288 (active)
normalized growth (locus YIR030C, strain dcg1, hits give low values): 0.341 (active)
normalized growth (locus YJL095W, strain BCK1, hits give low values): 0.139 (active)
normalized growth (locus YJL134W, strain LCB3, hits give low values): 0.273 (active)
normalized growth (locus YJL168C, strain set2, hits give low values): 0.521 (active)
normalized growth (locus YJL187C, strain SWE1 (second series), hits give low values): 0.386 (active)
normalized growth (locus YKL009W, strain mrt4, hits give low values): 0.274 (active)
normalized growth (locus YKL068W, hits give low values): 1
normalized growth (locus YKL085W, strain MDH1 (second series), hits give low values): 0.343 (active)
normalized growth (locus YKL085W, strain MDH1, hits give low values): 0.343 (active)
normalized growth (locus YKR001C, strain vps1, hits give low values): 0.123 (active)
normalized growth (locus YLR039C, strain RIC1, hits give low values): 0.46 (active)
normalized growth (locus YLR058C, strain SHM2, hits give low values): 0.301 (active)
normalized growth (locus YLR102C, strain apc9, hits give low values): 0.225 (active)
normalized growth (locus YLR262C, strain YPT6, hits give low values): 0.355 (active)
normalized growth (locus YLR268W, strain sec22, hits give low values): 0.308 (active)
normalized growth (locus YLR330W, strain CHS5, hits give low values): 0.097 (active)
normalized growth (locus YLR371W, strain rom2, hits give low values): 0.204 (active)
normalized growth (locus YLR418C, strain cdc73, hits give low values): 0.186 (active)
normalized growth (locus YML016C, strain PPZ1, hits give low values): 0.218 (active)
normalized growth (locus YML032C, strain rad52, hits give low values): 0.201 (active)
normalized growth (locus YML124C, strain tub3, hits give low values): 0.503 (active)
normalized growth (locus YMR078C, strain ctf18, hits give low values): 0.125 (active)
normalized growth (locus YMR223W, strain ubp8, hits give low values): 0.159 (active)
normalized growth (locus YMR263W, strain SAP30, hits give low values): 0.32 (active)
normalized growth (locus YMR307W, strain GAS1, hits give low values): 0.241 (active)
normalized growth (locus YNL067W, strain RPL9B, hits give low values): 0.56 (active)
normalized growth (locus YNL153C, strain GIM3, hits give low values): 0.365 (active)
normalized growth (locus YNL233W, strain BNI4, hits give low values): 0.141 (active)
normalized growth (locus YNL250W, strain rad50, hits give low values): 0.734 (active)
normalized growth (locus YNL271C, strain bni1, hits give low values): 0.526 (active)
normalized growth (locus YNL298W, strain CLA4, hits give low values): 0.384 (active)
normalized growth (locus YNL307C, strain MCK1, hits give low values): 0.0684 (active)
normalized growth (locus YNR052C, strain pop2, hits give low values): 0.426 (active)
normalized growth (locus YOL006C, strain TOP1, hits give low values): 0.149 (active)
normalized growth (locus YOL012C, strain htz1): 1.15
normalized growth (locus YOL147C, strain pex11, hits give low values): 0.104 (active)
normalized growth (locus YOR061W, strain CKA2, hits give low values): 0.0632 (active)
normalized growth (locus YOR069W, strain VPS5, hits give low values): 0.559 (active)
normalized growth (locus YOR136W, strain idh2, hits give low values): 0.136 (active)
normalized growth (locus YOR144C, strain elg1, hits give low values): 0.236 (active)
normalized growth (locus YOR184W, strain ser1, hits give low values): 0.129 (active)
normalized growth (locus YOR316C, strain cot1, hits give low values): 0.354 (active)
normalized growth (locus YPL241C, strain CIN2, hits give low values): 0.114 (active)
normalized growth (locus YPR119W, strain clb2, hits give low values): 0.148 (active)
normalized growth (locus YPR141C, strain kar3, hits give low values): 0.824 (active)
normalized growth (locus YPR163C, strain tif3, hits give low values): 0.205 (active)
normalized growth (locus YPR167C, strain met16, hits give low values): 0.203 (active)
normalized growth (strain wtn01, hits give low values): 0.337 (active)
